Test results reported in ChEMBL document CHEMBL1961873, “Compounds: GSK PKIS; Assays: Nanosyn kinase panel” (2012).

How the values were obtained:
[1] = target: Glycogen synthase kinase-3 beta (Homo sapiens) (UniProt P49841); conditions: at 1 µM;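 further: reported values are mean percent inhibition of GSK3B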
[2] = target: Homeodomain-interacting protein kinase 1 (Homo sapiens) (UniProt Q86Z02); conditions: at 0.1 µM
[3] = target: Homeodomain-interacting protein kinase 1 (Homo sapiens) (UniProt Q86Z02); conditions: at 1 µM
[4] = target: T1, Homeodomain-interacting protein kinase 4 (Homo sapiens) (UniProt Q8NE63); conditions: at 0.1 µM
T1 sequence (whole entry): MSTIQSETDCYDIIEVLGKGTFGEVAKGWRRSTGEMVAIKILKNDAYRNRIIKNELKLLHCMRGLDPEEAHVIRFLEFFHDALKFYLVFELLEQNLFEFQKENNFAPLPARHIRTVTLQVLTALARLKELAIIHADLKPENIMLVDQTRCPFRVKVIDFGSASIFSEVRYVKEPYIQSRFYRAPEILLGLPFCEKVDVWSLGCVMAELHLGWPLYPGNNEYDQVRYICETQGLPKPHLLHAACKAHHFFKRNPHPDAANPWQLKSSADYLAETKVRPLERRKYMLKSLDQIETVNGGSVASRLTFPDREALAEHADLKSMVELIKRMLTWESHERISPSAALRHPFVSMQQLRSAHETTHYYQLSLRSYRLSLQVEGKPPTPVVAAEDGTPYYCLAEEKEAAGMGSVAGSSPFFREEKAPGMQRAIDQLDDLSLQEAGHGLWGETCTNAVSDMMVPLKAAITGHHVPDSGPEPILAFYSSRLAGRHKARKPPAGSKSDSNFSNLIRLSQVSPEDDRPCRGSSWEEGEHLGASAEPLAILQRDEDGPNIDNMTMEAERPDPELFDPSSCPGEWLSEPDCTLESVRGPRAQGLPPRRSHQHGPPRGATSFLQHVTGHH

[5] = target: T1, Homeodomain-interacting protein kinase 4 (Homo sapiens); conditions: at 1 µM
[6] = target: Mitogen-activated protein kinase 9 (Homo sapiens) (UniProt P45984); conditions: at 0.1 µM
[7] = target: Mitogen-activated protein kinase 9 (Homo sapiens) (UniProt P45984); conditions: at 1 µM
[8] = target: Mitogen-activated protein kinase 1 (Homo sapiens) (UniProt P28482); conditions: at 0.1 µM
[9] = target: Mitogen-activated protein kinase 1 (Homo sapiens) (UniProt P28482); conditions: at 1 µM
[10] = target: Mitogen-activated protein kinase 3 (Homo sapiens) (UniProt P27361); conditions: at 0.1 µM;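 further: each value is a mean inhibition figure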
Chain of Mitogen-activated protein kinase 3 (Homo sapiens) (P27361 whole entry): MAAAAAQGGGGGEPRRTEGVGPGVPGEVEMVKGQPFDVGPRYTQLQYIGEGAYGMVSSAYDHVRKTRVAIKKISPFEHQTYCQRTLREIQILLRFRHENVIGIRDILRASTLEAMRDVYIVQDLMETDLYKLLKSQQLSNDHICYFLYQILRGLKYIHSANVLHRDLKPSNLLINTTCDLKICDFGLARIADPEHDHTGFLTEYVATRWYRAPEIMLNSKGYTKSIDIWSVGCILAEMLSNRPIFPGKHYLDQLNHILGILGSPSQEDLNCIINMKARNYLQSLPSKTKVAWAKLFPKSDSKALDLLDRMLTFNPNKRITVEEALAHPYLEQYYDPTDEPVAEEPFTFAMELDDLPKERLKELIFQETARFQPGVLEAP

Chain of Glycogen synthase kinase-3 beta (Homo sapiens) (P49841 whole entry, looked up): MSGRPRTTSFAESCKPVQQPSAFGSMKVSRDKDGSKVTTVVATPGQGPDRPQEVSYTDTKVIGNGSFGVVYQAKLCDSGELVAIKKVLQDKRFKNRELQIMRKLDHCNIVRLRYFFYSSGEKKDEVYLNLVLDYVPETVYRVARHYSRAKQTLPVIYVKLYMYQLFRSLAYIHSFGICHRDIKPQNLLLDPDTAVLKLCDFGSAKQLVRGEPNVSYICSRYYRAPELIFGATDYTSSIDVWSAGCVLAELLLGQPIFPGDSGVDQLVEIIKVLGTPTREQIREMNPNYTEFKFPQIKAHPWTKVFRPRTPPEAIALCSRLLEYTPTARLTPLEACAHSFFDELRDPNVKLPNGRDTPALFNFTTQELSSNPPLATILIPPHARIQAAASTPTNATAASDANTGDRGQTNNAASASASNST
Chain of Mitogen-activated protein kinase 1 (Homo sapiens) (P28482 whole entry): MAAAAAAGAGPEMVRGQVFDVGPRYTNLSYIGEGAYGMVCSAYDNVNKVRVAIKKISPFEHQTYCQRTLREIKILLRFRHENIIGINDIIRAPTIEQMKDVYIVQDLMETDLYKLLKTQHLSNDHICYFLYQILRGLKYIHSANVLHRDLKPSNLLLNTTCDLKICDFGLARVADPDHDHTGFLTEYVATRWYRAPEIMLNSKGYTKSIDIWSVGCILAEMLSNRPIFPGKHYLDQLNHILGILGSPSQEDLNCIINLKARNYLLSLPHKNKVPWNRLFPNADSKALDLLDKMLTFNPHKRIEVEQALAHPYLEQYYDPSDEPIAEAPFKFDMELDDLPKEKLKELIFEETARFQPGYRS
Chain of Homeodomain-interacting protein kinase 1 (Homo sapiens) (Q86Z02 whole entry, looked up): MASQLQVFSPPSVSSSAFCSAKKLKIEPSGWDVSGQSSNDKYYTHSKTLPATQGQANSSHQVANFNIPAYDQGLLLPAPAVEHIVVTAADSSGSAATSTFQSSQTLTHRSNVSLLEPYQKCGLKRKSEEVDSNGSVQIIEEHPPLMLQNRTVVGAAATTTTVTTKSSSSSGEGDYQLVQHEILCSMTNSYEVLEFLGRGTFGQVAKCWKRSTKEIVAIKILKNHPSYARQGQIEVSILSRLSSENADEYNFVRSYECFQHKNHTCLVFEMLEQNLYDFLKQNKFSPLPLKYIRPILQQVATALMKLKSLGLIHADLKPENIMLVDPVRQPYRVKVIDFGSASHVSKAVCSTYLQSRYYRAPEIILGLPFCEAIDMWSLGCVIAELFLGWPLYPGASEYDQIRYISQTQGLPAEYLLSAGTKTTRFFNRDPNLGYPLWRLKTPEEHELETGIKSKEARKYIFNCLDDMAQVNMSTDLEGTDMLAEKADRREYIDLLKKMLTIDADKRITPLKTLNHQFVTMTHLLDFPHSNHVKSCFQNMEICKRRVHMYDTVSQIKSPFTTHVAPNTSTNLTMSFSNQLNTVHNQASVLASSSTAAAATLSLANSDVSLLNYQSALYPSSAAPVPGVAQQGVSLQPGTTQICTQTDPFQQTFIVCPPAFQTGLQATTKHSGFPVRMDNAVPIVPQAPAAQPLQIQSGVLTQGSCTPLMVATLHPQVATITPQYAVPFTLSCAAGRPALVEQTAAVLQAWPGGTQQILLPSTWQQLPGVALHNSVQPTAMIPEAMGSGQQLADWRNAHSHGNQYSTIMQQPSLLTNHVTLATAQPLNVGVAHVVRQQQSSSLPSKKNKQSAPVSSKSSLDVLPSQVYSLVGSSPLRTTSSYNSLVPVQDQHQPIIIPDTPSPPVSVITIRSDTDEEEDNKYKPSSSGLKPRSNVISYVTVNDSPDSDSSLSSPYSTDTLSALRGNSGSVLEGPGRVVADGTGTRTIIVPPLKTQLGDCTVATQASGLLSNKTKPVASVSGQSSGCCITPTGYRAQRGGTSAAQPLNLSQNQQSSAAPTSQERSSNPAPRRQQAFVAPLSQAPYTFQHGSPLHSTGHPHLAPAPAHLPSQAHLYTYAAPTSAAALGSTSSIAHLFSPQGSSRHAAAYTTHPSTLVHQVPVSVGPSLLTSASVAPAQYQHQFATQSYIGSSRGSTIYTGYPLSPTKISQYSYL
Chain of Mitogen-activated protein kinase 9 (Homo sapiens) (P45984 whole entry, looked up): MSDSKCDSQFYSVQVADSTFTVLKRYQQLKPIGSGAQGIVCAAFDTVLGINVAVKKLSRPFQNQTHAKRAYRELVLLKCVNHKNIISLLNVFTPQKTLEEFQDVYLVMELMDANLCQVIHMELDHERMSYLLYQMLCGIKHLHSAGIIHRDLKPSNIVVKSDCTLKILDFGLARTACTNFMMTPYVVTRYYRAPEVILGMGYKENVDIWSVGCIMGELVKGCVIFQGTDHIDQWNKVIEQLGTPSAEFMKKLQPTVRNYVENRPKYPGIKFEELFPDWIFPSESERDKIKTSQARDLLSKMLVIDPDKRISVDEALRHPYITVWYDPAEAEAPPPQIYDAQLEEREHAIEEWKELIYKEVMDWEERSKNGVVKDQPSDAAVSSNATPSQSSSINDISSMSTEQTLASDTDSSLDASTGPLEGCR

| Compound | inhibition [1] | inhibition [2] | inhibition [3] | inhibition [4] | inhibition [5] | inhibition [6] | inhibition [7] | inhibition [8] | inhibition [9] | inhibition [10] |
| --- | --- | --- | --- | --- | --- | --- | --- | --- | --- | --- |
| CC(=O)NCc1cccc(C#Cc2cncnc2Nc2ccc(OCc3cccc(F)c3)c(Cl)c2)c1 | 7.42% | -1.17% | 0.08% | -1.54% | 2.87% | 0.88% | 0.54% | 0.71% | 1.78% | -0.54% |
| CNC(=O)c1cc(-c2ccc(F)cc2)cc(-c2ccc(S(=O)(=O)N3CCCC3)cc2)c1N | 4.74% | -2.69% | -0.12% | -0.78% | 0.3% | 1.82% | 2.81% | 4.15% | 4.03% | 2.42% |
| COC(=O)c1sc(-n2cnc3cc(OC)c(OC)cc32)cc1OCc1ccccc1C(F)(F)F | 3.49% | -2.18% | -0.46% | -0.74% | 1.47% | 3.59% | 6.58% | 4.72% | 5.29% | 3.25% |
| CCn1c(-c2nonc2N)nc2cnc(Oc3cccc(NC(=O)c4ccc(N(C)C)cc4)c3)cc21 | 41% | -2.28% | 1.69% | -1.11% | 3.8% | 2.94% | 3.41% | 1.18% | 3.77% | 1.53% |
| COC(=O)Nc1nc2ccc(S(=O)(=O)c3ccc(NC(=O)Nc4cc(C(F)(F)F)ccc4F)cc3)cc2[nH]1 | 7.61% | -0.95% | 0.3% | -0.96% | 1.06% | 3.14% | 3.4% | 1.4% | 2.17% | 3% |
| COc1cccc(-n2ncc3c(N/N=C/c4ccc(F)cc4)ncnc32)c1 | 83% | 11.9% | 27.1% | 9.35% | 20.9% | 1.94% | 4.28% | 5.5% | 2.32% | 2.41% |
| Fc1ccc(-c2nn3ccccc3c2-c2ccncc2)cc1 | 10.7% | -1.55% | 0.97% | -0.72% | 0.37% | 4.3% | 25.4% | 0.83% | 1.21% | 1.33% |
| O=S(=O)(CCNCc1ccc(-c2ccc3ncnc(Nc4ccc(OCc5cccc(F)c5)c(Cl)c4)c3c2)o1)c1ccccc1 | 2.57% | 0.47% | 4.11% | 3.74% | 5.4% | 5.87% | 5.2% | 7.56% | 8.99% | 6.61% |
